These results are taken from PubChem BioAssay.

In assay [1] the target is ATP-dependent translocase ABCB1 (Homo sapiens) (UniProt P08183). In words: MDR1 (ABCB1) efflux transporter inhibition, cell-based (AID 377; in the data active means fluorescence slope change above about 50%). As to conditions: MDR1-expressing cells, fluorescent substrate accumulation slope; stronger effect = higher value; concentration not given here.
The nature of assay [2]: antimalarial activity against Dd2 strain (AID 2302;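 active means growth inhibition above 50% at the single 2 µM test dose, taken to imply half-maximal potency below 2 µM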;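 further: 0% = DMSO untreated growth and 100% = chloroquine plus artemisinin killed control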). As to conditions: P. falciparum Dd2 in RBCs, LDH growth readout, 72 h; at 2 µM; stronger effect = higher value.
In assay [3] the target is L-lactate dehydrogenase (Plasmodium falciparum (isolate CDC / Honduras)) (UniProt Q27743). The assay is described as follows: PfLDH activity inhibition – cell lysate, 3D7 strain, counter-screen for P. falciparum growth inhibition project (AID 2304).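 Further: 0% = vehicle and 100% = reference inhibitor.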 As to conditions: P. falciparum 3D7 crude extract, LDH APAD/NBT absorbance; at 2 µM; stronger effect = higher value.
Assay [4] can be described thus: inhibition of 3D7 malaria parasite growth – strain 3D7 (AID 2306).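 Further: 0% = DMSO wells and 100% = chloroquine plus artemisinin control wells.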 As to conditions: P. falciparum 3D7 erythrocytic growth, LDH absorbance, 72 h; at 2 µM; stronger effect = higher value.
The target of assay [5] is Calcium-dependent protein kinase 1 (Plasmodium falciparum (isolate 3D7)) (UniProt P62344). In words: PfCDPK1 kinase inhibitors, biochemical, TCAMS library (AID 1159585; cut-off not given, nearly all actives have IC50 up to about 0.98 µM;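 further: inhibitors leave more ATP so luminescence rises with inhibition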). Particulars: recombinant PfCDPK1, Kinase-Glo ATP depletion luminescence. For orientation: Kinase-Glo reads ATP consumption through a luciferase reaction.
Assay [6] has as its target Plasmodium falciparum protein kinase 6 (PK6, PF3D7_1337100) (UniProt Q8IDW1). In words: PfPK6 kinase inhibitors, biochemical, TCAMS library (AID 1159586). Particulars: recombinant PfPK6, Kinase-Glo ATP depletion luminescence.
Assay [7] has as its target Protein kinase 7 (PK7), Plasmodium falciparum 3D7 (PF3D7_0213400) (UniProt Q7YTF7). The assay is described as follows: inhibition of Plasmodium PK7 catalytic activity – biochemical, TCAMS antimalarial set, Kinase-Glo luminescence (AID 1159587). As to conditions: recombinant PfPK7, Kinase-Glo ATP depletion luminescence.
The target in assay [8] is Calcium-dependent protein kinase 4 (Plasmodium falciparum (isolate 3D7)) (UniProt Q8IBS5). In words: PfCDPK4 kinase inhibitors, biochemical, TCAMS library (AID 1159588; cut-off not given, nearly all actives have IC50 up to about 0.91 µM). As to conditions: recombinant PfCDPK4, Kinase-Glo ATP depletion luminescence.
The nature of assay [9]: growth inhibition of DIPG glioma cells, dose response, cell-based, SU-DIPG-XIII, MIPE5.0, CellTiter-Glo, qHTS (AID 1347064; cut-off not given, nearly all actives have AC50 up to about 23 µM;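 on AC50: cells exposed to compound for 48 hours before the viability read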). Particulars: SU-DIPG-XIII viability, CellTiter-Glo ATP luminescence.
Assay [10] is described as follows: viability loss in pontine glioma line – cell-based, SU-DIPG-XXV, MIPE5.0, CellTiter-Glo, qHTS, dose response (AID 1347065; cut-off not given, nearly all actives have AC50 up to about 26 µM;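 further: cells exposed to compound for 48 hours before ATP readout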). As to conditions: CellTiter-Glo ATP luminescence. A general note: Cellular ATP, detected with luciferase, serves as a proxy for viable cell number.
The test system of assay [11] is Neuropilin-2 / VEGF-C interaction (human). In words: inhibitors of NRP2–VEGF-C binding, biochemical, microplate binding format, z-score (AID 743281). Particulars: microplate NRP2/VEGF-C binding assay; stronger effect = lower value.
Assay [12] relates to Aerobactin synthetase IucA (Klebsiella pneumoniae). In words: IucA aerobactin synthetase inhibitors, biochemical, Tocris library, absorbance (AID 1345561).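 Further: 100% = enzyme without compound and 0% = no enzyme.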 Particulars: purified IucA enzyme assay, absorbance (OD) read-out; stronger effect = lower value;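 tested at 8 µM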.
Assay [13] in a line: liver-stage malaria parasite growth inhibition, primary screen, cell-based, HepG2, luciferase luminescence, HepG2 viability (AID 624349; in the data active means parasite load remaining mostly below about 12%, no sharp cut-off; inactive means mostly above about 10%;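 further: 100% = mean of DMSO negative control wells on the same plate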). As to conditions: P. berghei liver stage in HepG2, luciferase luminescence, concentration not given here; parasite load remaining: stronger effect = lower value; viability: measured here: HepG2 viability without parasites.
Assay [14] is described as follows: CRL2098 osteosarcoma cell growth inhibition, synergistic combos for chromothripsis tumors, BGB or cisplatin IC20 combos (AID 1671454; in the data active means inhibition above about 80%;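 further: cells exposed for 96 h before readout; 0% = vehicle DMSO and 100% = killing by high DMSO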). As to conditions: CRL2098 osteosarcoma cells, drug combinations, stronger effect = higher value.
Assay [15] is described as follows: HD-MB03 medulloblastoma cell growth inhibition, synergistic combos for chromothripsis tumors, BGB or cisplatin IC20 combos (AID 1671455; in the data active means inhibition above about 83%;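 further: 0% = vehicle DMSO and 100% = high DMSO as cytotoxic control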). Particulars: HD-MB03 medulloblastoma cells, stronger effect = higher value.
A short description of assay [16]: UWB1.289 ovarian carcinoma cell growth inhibition, synergistic combos for chromothripsis tumors, BGB or cisplatin combos (AID 1671456; in the data active means inhibition above about 80%;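 further: cells exposed to compound for four days; 0% = vehicle DMSO and 100% = killing by high DMSO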). As to conditions: UWB1.289 ovarian carcinoma cells, stronger effect = higher value.
The nature of assay [17]: LFS_MB_2R medulloblastoma cell growth inhibition, synergistic combos for chromothripsis tumors, cisplatin combos (AID 1671457; in the data active means inhibition above about 80%;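 further: cells exposed to compound for four days before readout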). Particulars: LFS_MB_2R medulloblastoma cells, stronger effect = higher value.
Assay [18] in a line: UWB1.289_BRCA1 ovarian cancer growth, cell-based, BGB or cisplatin combinations (AID 1671459; in the data active means inhibition above about 80%). Particulars: UWB1.289 BRCA1 ovarian carcinoma, drug combinations, stronger effect = higher value.
The nature of assay [19]: human astrocyte viability loss, single and combined drugs, cytotoxicity control for chromothriptic childhood tumor combination screen, cell-based, BGB or cisplatin IC20 combos (AID 1671460; in the data active means inhibition above about 80%;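 further: cells exposed to compounds for 96 hours before viability readout; 0% = vehicle and 100% = killing control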). Particulars: Human astrocytes, drug combinations, stronger effect = higher value.

Several values for one entry are separate records, joined by “and”; a condition that tells them apart may be missing. Identical values can stand only once. Records with an inconclusive call do not appear. For some assays here: Potency and affinity values are given separately. Activity calls are given as the source filed them. Unless noted, how the calls were made is not given here.

Sequence of Calcium-dependent protein kinase 1 (Plasmodium falciparum (isolate 3D7)) (P62344 whole entry, looked up): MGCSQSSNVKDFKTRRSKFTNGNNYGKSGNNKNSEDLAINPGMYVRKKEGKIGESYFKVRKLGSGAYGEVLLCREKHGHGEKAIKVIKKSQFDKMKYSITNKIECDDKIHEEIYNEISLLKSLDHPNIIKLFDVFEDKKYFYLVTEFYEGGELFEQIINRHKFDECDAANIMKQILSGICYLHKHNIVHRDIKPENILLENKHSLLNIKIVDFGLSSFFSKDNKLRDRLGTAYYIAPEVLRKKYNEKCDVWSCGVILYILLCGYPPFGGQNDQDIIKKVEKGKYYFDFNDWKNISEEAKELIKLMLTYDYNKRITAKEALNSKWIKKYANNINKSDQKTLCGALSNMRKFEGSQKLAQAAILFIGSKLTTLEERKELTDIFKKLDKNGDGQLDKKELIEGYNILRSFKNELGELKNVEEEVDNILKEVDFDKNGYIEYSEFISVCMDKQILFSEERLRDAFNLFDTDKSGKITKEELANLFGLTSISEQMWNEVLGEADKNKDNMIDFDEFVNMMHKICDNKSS
Sequence of ATP-dependent translocase ABCB1 (Homo sapiens) (P08183 whole entry, looked up): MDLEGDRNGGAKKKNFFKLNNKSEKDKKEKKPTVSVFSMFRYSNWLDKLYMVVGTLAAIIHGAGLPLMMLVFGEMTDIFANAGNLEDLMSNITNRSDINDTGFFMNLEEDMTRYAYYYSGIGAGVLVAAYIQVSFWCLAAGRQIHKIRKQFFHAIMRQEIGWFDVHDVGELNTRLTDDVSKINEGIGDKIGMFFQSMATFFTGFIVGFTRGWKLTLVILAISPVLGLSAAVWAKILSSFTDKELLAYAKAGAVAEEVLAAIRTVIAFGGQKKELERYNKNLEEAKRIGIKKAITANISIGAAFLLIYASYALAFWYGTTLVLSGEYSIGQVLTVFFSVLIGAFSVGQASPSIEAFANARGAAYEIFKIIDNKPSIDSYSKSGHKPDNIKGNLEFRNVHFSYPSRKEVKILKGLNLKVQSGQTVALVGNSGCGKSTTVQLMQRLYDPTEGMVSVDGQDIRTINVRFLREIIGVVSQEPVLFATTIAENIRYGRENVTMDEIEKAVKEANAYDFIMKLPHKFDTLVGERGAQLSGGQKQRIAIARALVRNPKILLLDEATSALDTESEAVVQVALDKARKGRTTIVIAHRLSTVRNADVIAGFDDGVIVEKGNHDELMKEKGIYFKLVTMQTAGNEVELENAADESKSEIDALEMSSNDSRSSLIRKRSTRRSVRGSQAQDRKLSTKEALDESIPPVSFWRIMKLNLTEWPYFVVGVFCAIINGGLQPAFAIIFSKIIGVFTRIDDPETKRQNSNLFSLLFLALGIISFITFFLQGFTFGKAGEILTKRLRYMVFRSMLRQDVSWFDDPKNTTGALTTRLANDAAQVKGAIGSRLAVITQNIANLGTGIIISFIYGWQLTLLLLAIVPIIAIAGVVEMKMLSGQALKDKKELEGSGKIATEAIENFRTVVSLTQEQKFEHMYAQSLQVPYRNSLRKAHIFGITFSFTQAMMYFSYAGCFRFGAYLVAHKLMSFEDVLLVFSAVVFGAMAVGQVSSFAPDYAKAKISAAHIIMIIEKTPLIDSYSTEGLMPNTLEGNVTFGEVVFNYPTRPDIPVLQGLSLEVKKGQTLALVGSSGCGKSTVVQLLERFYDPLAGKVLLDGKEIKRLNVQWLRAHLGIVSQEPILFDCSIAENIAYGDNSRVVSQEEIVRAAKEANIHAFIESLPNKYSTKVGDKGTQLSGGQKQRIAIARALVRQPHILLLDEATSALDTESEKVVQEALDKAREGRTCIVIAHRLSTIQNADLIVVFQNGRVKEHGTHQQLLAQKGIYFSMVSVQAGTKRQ
Sequence of Protein kinase 7 (PK7), Plasmodium falciparum 3D7 (PF3D7_0213400) (Q7YTF7 1-343): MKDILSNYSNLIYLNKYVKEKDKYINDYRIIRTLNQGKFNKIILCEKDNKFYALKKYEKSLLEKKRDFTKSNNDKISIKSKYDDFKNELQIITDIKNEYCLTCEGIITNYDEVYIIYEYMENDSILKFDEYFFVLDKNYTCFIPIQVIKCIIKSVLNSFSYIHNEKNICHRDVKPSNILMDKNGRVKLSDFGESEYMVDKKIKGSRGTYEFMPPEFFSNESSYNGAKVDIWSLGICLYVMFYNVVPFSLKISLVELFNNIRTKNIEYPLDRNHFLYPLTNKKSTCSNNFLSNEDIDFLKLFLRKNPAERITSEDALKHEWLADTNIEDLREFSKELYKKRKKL
Sequence of Calcium-dependent protein kinase 4 (Plasmodium falciparum (isolate 3D7)) (Q8IBS5 whole entry, looked up): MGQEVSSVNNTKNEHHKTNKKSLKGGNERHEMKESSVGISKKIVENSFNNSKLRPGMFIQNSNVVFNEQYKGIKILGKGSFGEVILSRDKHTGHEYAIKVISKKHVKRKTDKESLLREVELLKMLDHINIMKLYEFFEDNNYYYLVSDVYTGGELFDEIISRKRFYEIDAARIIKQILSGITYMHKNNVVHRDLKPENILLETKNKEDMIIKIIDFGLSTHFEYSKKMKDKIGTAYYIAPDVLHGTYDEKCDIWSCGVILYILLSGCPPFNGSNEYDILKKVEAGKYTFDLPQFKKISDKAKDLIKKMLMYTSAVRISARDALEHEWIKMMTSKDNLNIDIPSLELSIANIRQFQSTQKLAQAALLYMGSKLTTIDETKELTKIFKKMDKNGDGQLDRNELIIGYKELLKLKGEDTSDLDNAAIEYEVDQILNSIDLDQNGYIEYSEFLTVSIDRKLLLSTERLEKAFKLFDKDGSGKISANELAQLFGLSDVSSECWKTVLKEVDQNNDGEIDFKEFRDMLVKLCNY
Sequence of L-lactate dehydrogenase (Plasmodium falciparum (isolate CDC / Honduras)) (Q27743 whole entry, looked up): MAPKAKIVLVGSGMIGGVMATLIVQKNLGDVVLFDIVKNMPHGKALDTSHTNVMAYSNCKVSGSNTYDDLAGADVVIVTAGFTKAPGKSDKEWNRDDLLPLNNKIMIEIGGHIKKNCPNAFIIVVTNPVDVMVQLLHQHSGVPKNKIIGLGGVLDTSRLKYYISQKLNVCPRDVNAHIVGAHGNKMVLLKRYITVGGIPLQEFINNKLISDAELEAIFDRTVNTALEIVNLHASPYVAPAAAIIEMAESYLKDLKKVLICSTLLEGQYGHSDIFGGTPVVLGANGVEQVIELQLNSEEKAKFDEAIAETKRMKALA
Sequence of Plasmodium falciparum protein kinase 6 (PK6, PF3D7_1337100) (Q8IDW1 1-305): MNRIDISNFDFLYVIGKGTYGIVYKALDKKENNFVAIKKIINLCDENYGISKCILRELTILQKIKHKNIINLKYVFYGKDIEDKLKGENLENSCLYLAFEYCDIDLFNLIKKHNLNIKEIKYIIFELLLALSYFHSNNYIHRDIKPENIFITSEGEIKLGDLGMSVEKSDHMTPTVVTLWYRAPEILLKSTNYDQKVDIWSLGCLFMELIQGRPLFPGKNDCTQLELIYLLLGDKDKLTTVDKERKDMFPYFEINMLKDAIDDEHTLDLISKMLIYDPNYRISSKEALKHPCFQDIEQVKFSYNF

For `c1ccc([C@H]2CN3CCSC3=N2)cc1`, the fluorescence slope change in assay [1] was 63.5% (active). For the same molecule, the growth inhibition in assay [2] is 1% (inactive); in [4] it was 93% (active). Besides, in assay [3], the inhibition (usually the drop in the measured response relative to a control, in per cent) is 5% (inactive). For the same molecule, the result in assay [5], in assay [6], in [7], in [8], in [9] and in [10] was inactive.

For the molecule `Clc1cccc(Cl)c1NC1=NCCN1`, in assay [1], the fluorescence slope change is 110% (active). Moreover, the z-score in assay [11] is 0.177 (inactive). Further, the remaining activity – broadly, the signal under treatment as a percentage of the control signal – in [12] is 106% (inactive).

With `Oc1ccc(/C=C/c2cc(O)cc(O)c2)cc1`, the fluorescence slope change in assay [1] is 28.4% (inactive). In addition, the z-score in assay [11] is -0.145 (inactive). In addition, the remaining activity in assay [12] was 117% (inactive). In assay [9], the outcome was inactive.

Regarding `Cc1noc(NS(=O)(=O)c2ccc(N)cc2)c1C`, in [12], the remaining activity is 91.4% (inactive).

With `CC[C@H]1CN2CCc3cc(OC)c(OC)cc3[C@@H]2C[C@@H]1C[C@H]1NCCc2cc(OC)c(OC)cc21`, the growth inhibition was 99% (active) in assay [2] and 101% (active) in assay [4]. Moreover, the inhibition in [3] was -3% (inactive). The parasite load remaining in assay [13] is -66.8% (active). In addition, the viability – broadly, a per cent measure of how many cells are alive, often set against a control – in assay [13] was 76.3%. Further, the result in assay [5], in [6], in [7] and in [8] was inactive. Further, the values for the AC50 in assay [9] and in [10] were 0.166 µM (active) and 0.417 µM (active), respectively.

For the molecule `Nc1nc2c(ncn2COCCO)c(=O)[nH]1`, the remaining activity in assay [12] was 117% (inactive). For the same molecule, the outcome in [10] was inactive. The inhibition in assay [14] (at 0.5 µM) is -82.3% (inactive) and -42.2% (inactive); in [14] (measured here: combination with BGB at IC20, at 0.5 µM) it was -65.6% and -27.8%; in assay [14] (measured here: combination with cisplatin at IC20, at 0.5 µM), -92.2% and -76%; in [15] (at 0.5 µM) it was -9.51% (inactive) and -3.72% (inactive); in assay [15] (measured here: combo with BGB at IC20, at 0.5 µM) it was -2.11% and -3.06%; in assay [15] (measured here: combo with cisplatin at IC20, at 0.5 µM) it was -19.5% and -6.04%. Further, the inhibition is -7.84% (inactive) and 5.52% (inactive) in assay [16] (at 0.5 µM); -9.01% and -4.82% in assay [16] (measured here: inhibition with BGB combination, at 0.05 µM); -11.4% and 12.5% in assay [16] (measured here: inhibition with cisplatin combination, at 0.05 µM); -16.1% (inactive) and -6.37% (inactive) in [17] (at 0.5 µM); -14.9% and -19.4% in assay [17] (measured here: combination with cisplatin, at 0.5 µM); -76% and -8.06% in assay [17] (measured here: combination with cisplatin, at 5 µM). Further, the inhibition is -23.1% and 1.37% in assay [18] (BGB combination, concentration series, at 5 µM); -9.4% (inactive) and 8.78% (inactive) in [18] (at 0.5 µM); -14.8% and -13.6% in [18] (cisplatin combination, concentration series, at 5 µM); -9.43% (inactive) and 7.59% (inactive) in assay [19] (at 0.5 µM); -2.39% and 2.09% in assay [19] (measured here: combo with BGB IC20, at 0.5 µM); -29.6% and 5.16% in assay [19] (measured here: combo with cisplatin IC20, at 0.5 µM).

Consider `CC[C@H](C)C(=O)O[C@H]1C[C@@H](C)C=C2C=C[C@H](C)[C@H](CC[C@@H]3C[C@@H](O)CC(=O)O3)[C@H]21`, for which the fluorescence slope change in assay [1] is 166% (active). The remaining activity in [12] was 113% (inactive). The outcome in assay [10] was inactive.

As for `N=C(N)c1ccc(OCCCCCOc2ccc(C(=N)N)cc2)cc1`, the fluorescence slope change in assay [1] is 28.9% (inactive). The results for the growth inhibition in [2] and in [4] were 98% (active) and 99% (active), respectively. In addition, the inhibition in assay [3] was -2% (inactive). For the same molecule, the outcome in assay [5], in assay [6], in assay [7] and in assay [8] was inactive. The half-maximal activity concentration (AC50) – broadly, the concentration at which the activity in the assay is half-maximal – in assay [10] is 11.8 µM (active).

Turning to `c1ccc(CC2=NCCN2)cc1`, the results for the growth inhibition in assay [2] and in assay [4] were 0% (inactive) and 94% (active), respectively. Further, the inhibition in [3] was -3% (inactive). Besides, the result in assay [5], in assay [6], in assay [7] and in assay [8] was inactive.
